Compound activity as filed in PubChem.
Sampled rows, rich in hits. Any-hit rate of the full collection: about 1.6%.
KCNQ2 inh = KCNQ2 (rat) channel inhibition. CHO-K1 KCNQ2, FluxOR thallium flux, 20 min; hits give low values. AID 2156. O88943. hit rate 1.1% among 310,000. B-score at 10 µM;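 active means fluorescence ratio B-score at most minus 3 library SDs, with starting brightness B-score within 2 library SDs, cut at about -5.5 in these data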
KCNQ2 pot = enhances the rat KCNQ2 potassium channel; O88943; CHO-K1 KCNQ2, FluxOR thallium flux fluorescence; hits give high values; B-score at 10 µM; hit rate 0.54% among 310,000;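 active means fluorescence ratio B-score at least 3 SD of library B-scores, with initial fluorescence B-score within 3 of them, cut at about 5.3 in these data; same plate scores as AID 2156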;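 further: B-score of peak minus minimum over baseline fluorescence ratio after K+ and Tl+ stimulus; positive B-score means potentiation of KCNQ2 with more thallium influx and brighter signal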
An asterisk follows results filed as active; i = inactive; x = not tested or not shown.

SMILES | KCNQ2 inh | KCNQ2 pot
Cc1cc(OCC(=O)OCC(=O)Nc2cc(C(F)(F)F)ccc2N2CCOCC2)ccc1Cl | i | x
CCCC/C=C/[C@H](c1ccccc1)[C@H](CO)Cc1cccnc1 | -5.67* | -5.67
CC(C)(C)c1ccc(OCCN2CCCC2)cc1 | i | x
CCCCOc1ccc(Nc2cc(Cl)ccc2C(=O)O)cn1 | i | 3.85
Cc1ccc(NC(=O)C2Cc3ccccc3CN2C(=O)c2ccccc2)cc1Cl (centres undefined) | -6.08* | -6.08
O=C(Nc1cc(Cl)ccc1Cl)Nn1cnnc1 | i | 0.01
CCOC(=O)/C(C(=O)Nc1ccc(Cl)cc1Cl)=C1/NC(C)(C)Cc2ccccc21 | -6.3* | -6.3
Cc1ccc(NC(=O)CN2CCC(NC(=O)Cc3ccccc3)CC2)c(C)c1 | i | x
CN(C(=O)c1nn(C)c2c1CSc1ccccc1-2)c1ccc(F)cc1 | -6.51* | -6.51
CC1CCCCC1NC(=O)C(Cc1ccccc1)NS(=O)(=O)c1cccs1 (centres undefined) | i | x
COc1cc(N/N=C/c2ccc(N(C)C)cc2)ncn1 | i | x
CC(C)(C)c1ccc(CSc2nc(N)cc(=O)[nH]2)cc1 | i | 2.43
N#Cc1c2ccccc2nc2ccccc12 | i | x
CCN(CC)S(=O)(=O)c1cccc(NC(=O)COc2ccc(F)cc2Br)c1 | -7.59* | -7.59
Cc1nc2c(c(=O)n1CCC1=CCCCC1)c1nc3ccccc3nc1n2/N=C/c1ccco1 | -7.67* | -7.67
CC(C)CC(=O)/C(=C/c1ccc(N(C)C)cc1)n1cncn1 | i | 1.19
CC(C)CN(CC(C)C)S(=O)(=O)c1cc([N+](=O)[O-])ccc1N1CCCCCC1 | -6.08* | -6.08
O=C(NC1CCN(c2ncccn2)CC1)c1ccccc1Cl | i | x
Cc1ccc(CNC(=O)c2ccc3c(=O)[nH]c4c(C(=O)NCC5CCCO5)sc(=S)n4c3c2)cc1 (centres undefined) | i | x
N/C(=N\OC(=O)N1c2ccccc2Sc2ccccc21)c1ccccc1 | -6.49* | -6.49
CC1CC(C)CN(S(=O)(=O)c2ccc(NC(=O)CN3C(=O)NC(C)(c4ccccc4)C3=O)cc2)C1 (centres undefined) | i | 1.19
O=C1/C(=C/c2cccc3ccccc23)CCCc2ccccc21 | -6.64* | -6.64
CN(C)c1cccc(C(=O)OC(C(=O)Nc2ccc(Cl)cc2C(F)(F)F)c2ccccc2)c1 (centres undefined) | -8* | -8
COc1ccc(NC(=O)/C(Cl)=C(/Cl)S(=O)(=O)Cc2ccccc2)cn1 | i | 5.5*
CCC(=O)n1nc(NCc2ccccc2OC)nc1NCc1ccccc1OC | -7.34* | -7.34
SMILES | KCNQ2 inh | KCNQ2 pot
O=C(NCc1ccc2c(c1)OCO2)c1nc(S(=O)(=O)Cc2ccccc2)ncc1Cl | i | x
O=C(CCN1CCCCC1)c1ccccc1 | i | x
COc1cccc(-n2c(SCC(N)=O)nc3ccccc3c2=O)c1 | i | 0.67
COC(=O)CSc1nnc(CNc2ccc(Cl)cc2)n1-c1ccccc1 | -5.75* | -5.75
COc1cccc(CN(C)C(=O)c2sccc2-c2ccccc2)c1OC | i | x
CCOC(=O)C1CCCN(C(=O)c2cc3ccccc3oc2=O)C1 (centres undefined) | i | x
Cc1sc2nc(C(C)C)nc(SCC(=O)N3CCN(C(=O)c4ccco4)CC3)c2c1C | i | 13*
O=C(Nc1ccc2c(c1)CCC2)c1cccc(F)c1 | i | 7.35*
Cc1cc(C)n(CCC(=O)Nc2cccc(F)c2)n1 | i | x
O=C(Cc1c(F)cccc1Cl)N(Cc1ccccc1)c1ccccn1 | i | 0.31
COc1cccc(C2C=C(c3ccc(Br)s3)Nc3ncnn32)c1OC (centres undefined) | -6.6* | -6.6
COC(=O)c1ccc(COc2ccccc2OC)o1 | i | 0.51
Cc1cc(NC(=O)C(C)SCC(=O)N(C)CC(=O)Nc2ccc(F)cc2)no1 (centres undefined) | i | 2
Cc1cnc(C(=O)NCC(c2ccccc2)c2ccccc2)cn1 | i | x
O=C(CC12CC3CC(CC(C3)C1)C2)N1CCN(S(=O)(=O)c2cccs2)CC1 | i | x
CN(CC(=O)NC(c1ccccc1)c1ccccc1)Cc1nc2ccccc2c(=O)[nH]1 | -6.64* | -6.64
CC(C)(C)OC(=O)N1CCC(Cc2cc(-c3cccnc3)no2)(C(=O)O)CC1 | i | 0.91
COc1ccccc1C(c1nnnn1CCc1ccccc1)N1CCN(c2ccccc2)CC1 (centres undefined) | i | x
Cc1ccc(S(=O)(=O)NC(=S)NC2CCCCC2)cc1 | i | 4.09
COc1cc(CNC(=O)c2cccc(COc3ccc(Cl)cc3)c2)cc(OC)c1 | -5.93* | -5.93
COC(=O)c1cn(NC(=O)C2CCC(C)CC2)c(=O)c2ccccc12 (centres undefined) | i | x
COc1cc(NC(=O)C(=O)NNC(=O)C2CCCCC2)c(OC)cc1Cl | i | 9.75*
CCOC(=O)N1CCN(C(=O)c2ccc(CS(=O)(=O)c3ccccc3OC)o2)CC1 | i | 0.24
Cc1ccc(-c2nnn(CC(=O)N(CCN3CCOCC3)C(C(=O)NC(C)(C)C)c3ccc(C)o3)n2)cc1 (centres undefined) | -6.05* | -6.05
O=[N+]([O-])c1cc(Br)c(Nc2ccccc2)c([N+](=O)[O-])c1 | i | x
SMILES | KCNQ2 inh | KCNQ2 pot
CCOc1ccccc1CN1CCNC(=O)C1CC(=O)NCc1cc(C)n(C)n1 (centres undefined) | i | x
CC1CCCN(C(=O)c2nn(C)c3c2CSc2ccccc2-3)C1 (centres undefined) | i | x
CC(/C=C/c1ccco1)=N\NC(=O)CNc1cccc(C)c1 | i | x
CC(C)C[C@H](NC(=O)OC(C)(C)C)c1nnc(SCc2cccc(F)c2)o1 | -7.47* | -7.47
COc1cccc(CN(C)C(=O)CSC(C)C(=O)Nc2cc(C)on2)c1OC (centres undefined) | i | x
Cc1ccccc1-c1cnn(-c2cccc([N+](=O)[O-])c2)c1N | i | 0.71
C=CCn1c(SCc2csc(C)n2)nc2sc3c(c2c1=O)CCC(C)C3 (centres undefined) | i | x
O=C(NCCO)C(=O)c1c(-c2ccc(Cl)cc2)cc2ccccn12 | i | x
CCCCCCOc1ccc(C(CC(N)=O)C(=O)O)cc1 (centres undefined) | i | x
COc1ccccc1C(=O)Nc1ccccc1C(=O)NC1CCCCC1 | i | 0.1
CCOC(=O)C1(CC2CC2)CCN(C(=O)c2cccnc2C)CC1 | -6.44* | -6.44
CCn1ccnc1CN(C)Cc1cn(-c2cccc(C)c2)nc1-c1cccc(F)c1 | i | x
CCN(CC)S(=O)(=O)c1ccc(N2CCCCC2)c(C(=O)Nc2ccccc2N2CCOCC2)c1 | -8* | -8
COc1ccc2ccccc2c1C1NC(=O)NC(C)=C1[N+](=O)[O-] (centres undefined) | i | x
Cc1nc2scc(C)n2c(=O)c1S(=O)(=O)Nc1ccc(OC(F)(F)F)cc1 | i | 3.05
COc1ccccc1N=NC1=C(O)CC(C)(C)CC1=O | i | x
O=C(OCC(=O)N1CCN(C(=O)c2ccco2)CC1)c1cc(-c2ccccc2)nc2ccccc12 | i | x
COc1ccccc1N1CCN(C(=O)c2cc3c(s2)-c2ccccc2OC3)CC1 | i | x
